Screening results (PubChem)
AMA1-RON2 inh – AMA1-RON2 (P. falciparum) interaction inhibition; AlphaScreen AMA1-biotinylated RON2 peptide binding; Potency, µM (highest dose often 58.2 µM), for the others: top-dose activity change, negative = inhibition, most hits filed as inhibitors; actives 0.2% (n = 360,000);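 also: 0% = vehicle wells and -100% = peptide control; nearly all actives have a fitted effect of over 45% in size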
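AMA1 (3D7) with his tag at 25 nM final met compounds first, then biotinylated RON2 peptide at 25 nM; detection used donor plus acceptor beads, 10 µg/mL apiece, read by AlphaScreen after 30 min at room temperature.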
Pf growth 96h – P. falciparum growth inhibition at 96 hours; P. falciparum luciferase reporter growth, 96 h; Potency, µM (series often up to 28.7 µM), inactives show top-dose activity change, negative = inhibition, usual class: inhibitors; actives 6.9% (n = 320,000)
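Compounds incubated with erythrocytes infected by luciferase-expressing P. falciparum (2% hematocrit, 0.05% parasitemia final) for 96 hours, 37 C in 5% CO2. Growth inhibition scored as decreased luciferase luminescence.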
VACV mCherry inh – inhibitors of vaccinia virus infection (mCherry reporter signal). Vaccinia virus mCherry reporter infection, fluorescence. Potency, µM (series often up to 36.5 µM), for inactives: at the top dose activity change, negative = inhibition, most hits filed as inhibitors. actives 0.63% (n = 310,000). AID 720579; calls by dose curve; tested in A549 cells; also: nearly all actives have a fitted effect of over 35% in size
Vaccinia Venus – vaccinia inhibition (Venus reporter); Vaccinia virus Venus reporter expression, fluorescence; Potency, µM (top dose mostly 36.5 µM), without a hit: at the highest dose activity change, negative = inhibition, usual class: inhibitors; actives 0.46% (n = 330,000); AID 720580; calls by dose curve; tested in A549 cells; also: nearly all actives have a fitted effect of over 30% in size
Pf growth 48h – inhibits P. falciparum growth in the first generation, 48 h; P. falciparum luciferase growth in erythrocytes, 48 h; Potency, µM (doses to about 28.7 µM), for the others: at the top dose activity change, negative = inhibition, hits mostly inhibitors; actives 5.9% (n = 310,000)
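Luciferase-expressing parasites in RBCs, 2% Hct / 0.1% parasitemia final; RPMI 1640 + 0.5% Albumax; 37 C, 5% CO2, one generation; luminescence read-out, lower signal = inhibition.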
An asterisk follows results filed as active; [ ] = dose if it differs, or a comment. Compounds with a hit are over-represented: about 8.7% of the library has one in this group of screens. Unless noted, calls follow the shape of the dose curve; as a rule, active = well fitted curve in the direction sought with a large enough effect; inconclusive = small, poorly fitted or top-dose-only effect, or another doubt; inactive = no such curve, though single readings can be large; an effect the other way counts as inactive or inconclusive. Unless noted, % is scaled to controls: 0 for no effect and ±100 for the full control effect; potency is read from the fitted curve at half-maximal effect.

Screening O=C(C[n+]1ccccc1Br)c1ccc(-c2ccccc2)cc1 returned VACV mCherry inh -15% and Vaccinia Venus -13%.
C=CCOC(=O)C1=C(C)NC(SCC(=O)NC(=O)OCC)=C(C#N)C1c1cccnc1 (centres undefined) was read as AMA1-RON2 inh 15%, Pf growth 96h 4%, VACV mCherry inh -20%, Vaccinia Venus -1% and Pf growth 48h 10µM*.
For Cc1oc(-c2ccccc2NC(=O)c2ccccc2)nc1CNC(=O)C1CC(=O)OC12CCCCC2 (centres undefined) the results were VACV mCherry inh 17% and Vaccinia Venus 12%.
CCOC(=O)C(=NC(C)C)NNc1cc(Cl)ccc1Cl was read as AMA1-RON2 inh -7%, Pf growth 96h 0% and Pf growth 48h inconclusive.
Screening O=C(CBr)c1ccc(Oc2ccc(C(=O)C[n+]3ccccc3Cl)cc2)cc1 returned VACV mCherry inh 17% and Vaccinia Venus -3%.
`CC(=O)Nc1ccc2nc(-c3cccn3C)[nH]c2c1` gave AMA1-RON2 inh -6%, Pf growth 96h 14%, VACV mCherry inh -13%, Vaccinia Venus -12% and Pf growth 48h 70%.
For O=C(NCC(=O)N1CCN(S(=O)(=O)c2ccc3c(c2)OCCO3)CC1)c1ccccc1F the results were AMA1-RON2 inh -4%.
O=C(CC1C(=O)NCCN1Cc1ccoc1)NCCc1ccc(Cl)cc1 (centres undefined) was read as AMA1-RON2 inh 5%, Pf growth 96h inconclusive, VACV mCherry inh inactive, Vaccinia Venus -11% and Pf growth 48h 19%.
For C[C@@H]1O[C@@H](O[C@H]2C[C@@H](O)[C@]3(CO)[C@H]4[C@H](O)C[C@]5(C)[C@@H](C6COC(=O)C6)CC[C@]5(O)[C@@H]4CC[C@]3(O)C2)[C@H](O)[C@H](O)[C@H]1O (some centres undefined) the results were AMA1-RON2 inh 0%, Pf growth 96h -25%, VACV mCherry inh 1.1µM*, Vaccinia Venus 1.1µM* and Pf growth 48h 4%.
CCCn1cc(CN2CCC(Oc3ccc(C(=O)N4CCCC4)cc3)CC2)c(C)n1 was read as AMA1-RON2 inh -4%, Pf growth 96h 10µM* and Pf growth 48h -16%.
Screening O=C(Cc1ccc(Br)cc1)NO returned VACV mCherry inh inactive and Vaccinia Venus -9%.
Screening Cc1ccc(C(=O)COC(=O)C(C)N2C(=O)C3C4CCC(C4)C3C2=O)cc1 (centres undefined) returned AMA1-RON2 inh -6%, Pf growth 96h 8.3µM*, VACV mCherry inh -8%, Vaccinia Venus -2% and Pf growth 48h 10%.
For COCCNC(=O)CN1C(=O)c2cccnc2Sc2ccccc21 the results were VACV mCherry inh -2% and Vaccinia Venus -10%.
For O=C1CC(N2CCN(C(c3ccccc3)c3ccccc3)CC2)C(=O)N1Cc1ccc(N2CCCC2=O)cc1 (centres undefined) the results were AMA1-RON2 inh 11%, Pf growth 96h 15µM* and Pf growth 48h 9.3µM*.
`CC(=O)Nc1ccc(SCC(=O)OCC(=O)NC(=O)NCc2ccco2)cc1` gave AMA1-RON2 inh -5%, Pf growth 96h 9.3µM* and Pf growth 48h -3%.
CCCOc1ccc(/C=N/NC(=O)c2ccc3c(c2)OCO3)c(OCCC)c1 was read as AMA1-RON2 inh 0%, Pf growth 96h inconclusive, VACV mCherry inh inactive, Vaccinia Venus -17% and Pf growth 48h 5.9µM*.
Cc1ccc(C(=O)C[n+]2cccc3cccc(O)c32)cc1 was read as VACV mCherry inh -1% and Vaccinia Venus 3%.
CCN1CCC(N(Cc2ccc3c(c2)OCO3)C(=O)Nc2cc(Cl)ccc2C(=O)OC)CC1 was read as VACV mCherry inh -21% and Vaccinia Venus inconclusive.
For COc1ccc2c(c1)c1c(c(=O)n(-c3cccc(Cl)c3)c(=O)n1CC(=O)NCC1CCCO1)n2C (centres undefined) the results were VACV mCherry inh -4% and Vaccinia Venus -7%.
For Cc1ccc(N2C(=O)CC(c3ccsc3)C3=C2CC(C)(C)CC3=O)cc1 (centres undefined) the results were AMA1-RON2 inh -3%, Pf growth 96h inconclusive and Pf growth 48h inconclusive.
For CCc1ccc2oc(=O)cc(CN3CCOCC3)c2c1 the results were AMA1-RON2 inh -4%, VACV mCherry inh inconclusive, Vaccinia Venus -21% and Pf growth 48h -13%.
For Cc1ccc(C)c(Cc2c(C)nc3c(C(=O)NCc4ccc5c(c4)OCO5)cnn3c2C)c1 the results were Pf growth 96h 10µM*.
Cc1ccccc1C(=O)Nc1ccnn1C1CCN(CCCc2ccccc2)CC1 was read as AMA1-RON2 inh -5%, Pf growth 96h 15µM*, VACV mCherry inh -29%, Vaccinia Venus -25% and Pf growth 48h inconclusive.
Screening CCOc1cc(NC(=O)C2CC2)c(OCC)cc1NC(=O)c1ccccc1OCC returned AMA1-RON2 inh -21%, Pf growth 96h -20%, VACV mCherry inh -15%, Vaccinia Venus -26% and Pf growth 48h 5.9µM*.
COc1ccc(CNC(=O)Cc2c(C)c3cc4c(C)coc4c(C)c3oc2=O)cc1OC was read as VACV mCherry inh -3% and Vaccinia Venus -1%.
Screening O=c1[nH]c2cc3c(cc2cc1CN(Cc1nnnn1C1CCCC1)C1CCCC1)OCCO3 returned AMA1-RON2 inh -13% and Pf growth 96h 9.3µM*.
For N#Cc1c2c(c(N3CCN(c4ccccn4)CC3)n3c1nc1ccccc13)CCC2 the results were Pf growth 96h 0.13µM*.
CCCSc1nsc(NC(=O)CCC)n1 was read as AMA1-RON2 inh -5%, Pf growth 96h 3.7µM*, VACV mCherry inh -13%, Vaccinia Venus -8% and Pf growth 48h inactive.
`CN(C)c1ccc(S(=O)(=O)N2CCCCC2)cc1NC(=O)CN1C(=O)NC2(CCCC2)C1=O` gave AMA1-RON2 inh -4%, Pf growth 96h inconclusive, VACV mCherry inh 1%, Vaccinia Venus 0% and Pf growth 48h 13µM*.
